Article PMC12670160, “A drug-repurposing screen of FDA- and EMA-approved drugs identifies two NF-κB inhibitors active against eumycetoma” (Journal of Antimicrobial Chemotherapy, 2025)
Where a name gives a salt, the structure may show the parent alone. Read-outs that look alike come from different tables or passages of the source. Out of some 5,300 compounds screened, about 130 (2.5%) showed an effect of 50% or more. What follows is part of a selection rich in strong results, with near analogues and random picks from the rest.

Test system: M. mycetomatis strain mm55
Details: 96 h, 2 µM

COc1cc2cc(c1Cl)N(C)C(=O)C[C@H](OC(=O)C(C)C)[C@]1(C)O[C@H]1[C@H](C)[C@@H]1C[C@@](O)(NC(=O)O1)[C@H](OC)/C=C/C=C(\C)C2 [ONC0000769, ansamitocin p3]
% viability (m. mycetomatis hyphae): 44.45%

Oc1ccc2c3c1O[C@H]1c4oc5ccccc5c4C[C@@]4(O)[C@@H](C2)N(CC2CC2)CC[C@]314 [ONC0001439, naltriben]
% viability (m. mycetomatis hyphae): 49.95%

OCC(O)[C@H]1O[C@@H]2O[C@H](C(Cl)(Cl)Cl)O[C@@H]2[C@H]1O (stereo partly shown) [ONC0004285, chloralose]
% viability (m. mycetomatis hyphae): 88.6%

NC(=S)N/N=C/c1coc2ccccc2c1=O [ONC0001578, fpa124]
% viability (m. mycetomatis hyphae): 55.38%

CC(=O)[C@H]1CC[C@H]2[C@@H]3CC[C@@H]4C[C@H](O)CC[C@]4(C)[C@H]3CC[C@]12C [ONC0001671, allopregnanolone]
% viability (m. mycetomatis hyphae): 102.1%

Oc1ccc2c3c1O[C@H]1c4[nH]c5ccccc5c4C[C@@]4(O)[C@@H](C2)N(CC2CC2)CC[C@]314 [ONC0001519, naltrindole]
% viability (m. mycetomatis hyphae): 93.26%

CN(C(=O)/C=C/c1ccoc1)[C@@H]1CC[C@@]2(O)[C@H]3Cc4ccc(O)c5c4[C@@]2(CCN3CC2CC2)[C@H]1O5 [ONC0001145, nalfurafine hydrochloride]
% viability (m. mycetomatis hyphae): 84.21%

C=CCN1CC[C@@]2(C)c3cc(O)ccc3C[C@H]1[C@H]2C [ONC0000854, skf10047]
% viability (m. mycetomatis hyphae): 56.88%

Cc1[nH]c2ccc(O)cc2c1CCN [ONC0000021, 2methyl5hydroxytryptamine]
% viability (m. mycetomatis hyphae): 80.31%

O=C(O)Cc1cccnc1C(=O)O [ONC0001551, homoquinolinicacid]
% viability (m. mycetomatis hyphae): 85.08%

Cc1ncc(OC[C@@]2(c3cccc(F)c3)C[C@H]2C(=O)Nc2ccc(F)cn2)c(C)n1 [ONC0001232, lemborexant]
% viability (m. mycetomatis hyphae): 126.3%

COc1ccc(C(=O)c2c(C)n(CCN3CCOCC3)c3ccccc23)cc1 [ONC0001936, pravadoline]
% viability (m. mycetomatis hyphae): 72.97%

O=C1C=C2C=C[C@@H]3C[C@@]2(O1)[C@H]1CCCCN31 [ONC0004197, securinine]
% viability (m. mycetomatis hyphae): 79.41%

CN(C)CCNc1nc2cc(O)ccc2c2c1C(=O)c1ccccc1-2 [ONC0002255, tas103 dihydrochloride]
% viability (m. mycetomatis hyphae): 114.4%

COc1ccsc1CNCC[C@@]1(c2ccccn2)CCOC2(CCCC2)C1 [ONC0001391, oliceridine hydrochloride]
% viability (m. mycetomatis hyphae): 102.3%

Clc1ccc(CO/N=C(\Cn2ccnc2)c2ccc(Cl)cc2Cl)c(Cl)c1 [Oxiconazole nitrate]
% viability (m. mycetomatis hyphae): 0.8852%

CC(=O)O[C@H]1CC[C@@]2(C)C(=CCC3C2CC[C@]2(C)C(=O)CCC32)C1 (stereo partly shown) [ONC0003269, prasterone acetate]
% viability (m. mycetomatis hyphae): 44.2%

Oc1ccc2c3c1O[C@H]1[C@@H](O)CC[C@@]4(O)[C@@H](C2)N(CC2CCC2)CC[C@]314 [ONC0002017, nalbuphinehcl]
% viability (m. mycetomatis hyphae): 86.82%

O=C1NC(=S)NC(=O)C1C(=O)Nc1ccccc1 [ONC0002959, merbarone]
% viability (m. mycetomatis hyphae): 104.2%

C=C(C)[C@@H]1[C@H]2OC(=O)[C@H]1[C@]1(O)C[C@H]3O[C@]34C(=O)O[C@H]2[C@]14C [ONC0004797, picrotoxinin]
% viability (m. mycetomatis hyphae): 48.22%

COC(=O)CC[C@@H]1N=C(c2ccccn2)c2cc(Br)ccc2-n2c(C)cnc21 [ONC0001123, remimazolam benzenesulfonate]
% viability (m. mycetomatis hyphae): 82.85%

O=C(Nc1ccccc1F)N[C@H]1N=C(c2ccccc2)c2ccccc2NC1=O [ONC0000966, rsv604]
% viability (m. mycetomatis hyphae): 70.36%

Ic1cncc(OC[C@@H]2CCN2)c1 [ONC0001838, 5iodoa85380]
% viability (m. mycetomatis hyphae): 120.9%

OCC(Br)(Br)Br [ONC0003374, 222tribromoethanol]
% viability (m. mycetomatis hyphae): 70.94%

Oc1ccc2c3c1O[C@H]1c4[nH]c5c(c4C[C@@]4(O)[C@@H](C2)N(CC2CC2)CC[C@]314)C[C@@]1(O)[C@H]2Cc3ccc(O)c4c3[C@@]1(CCN2CC1CC1)[C@H]5O4 [ONC0002653, norbinaltorphiminedihydrochloride]
% viability (m. mycetomatis hyphae): 66%

CC(=O)O[C@H]1CC[C@@]2(C)C(=CC(=O)[C@@H]3[C@@H]2CC[C@]2(C)C(=O)CC[C@@H]32)C1 [ONC0002730, 7oxodehydroepiandrosterone acetate]
% viability (m. mycetomatis hyphae): 95.04%

CC(C)CC(N)C1(c2ccc(Cl)cc2)CCC1 (stereo not shown) [ONC0002665, bts54505]
% viability (m. mycetomatis hyphae): 62.54%

C[C@@H](N)C(=O)N[C@@H](CO)C(=O)N[C@H](C(=O)N[C@H](C(=O)N[C@H](C(=O)N[C@@H](CC(N)=O)C(=O)N[C@@H](Cc1ccc(O)cc1)C(=O)N[C@H](C(N)=O)[C@@H](C)O)[C@@H](C)O)[C@@H](C)O)[C@@H](C)O [ONC0001968, dapta]
% viability (primary screen, metabolic activity vs growth control, inhibitor): 96.08%

OC1(c2ccc(Cl)cc2)c2ccccc2C2=NCCN21 (stereo not shown) [ONC0005297, mazindol]
% viability (m. mycetomatis hyphae): 110.5%

O=C(C[S+]([O-])C(c1ccccc1)c1ccccc1)NO (stereo not shown) [ONC0001184, adrafinil]
% viability (m. mycetomatis hyphae): 106.5%

COC(=O)C1=C(C)NC(C)=C(C(=O)OCCCN2CCC(c3ccccc3)(c3ccccc3)CC2)[C@@H]1c1cccc([N+](=O)[O-])c1 [ONC0000198, dexniguldipine]
% viability (m. mycetomatis hyphae): 76.6%

C[C@]12CC[C@H](O)C[C@@H]1CC[C@@H]1[C@H]2CC[C@]2(C)C(=O)CC[C@@H]12 [ONC0005247, epiandrosterone 3androsterone]
% viability (m. mycetomatis hyphae): 106.6%

Cc1cccc(C)c1N=C1NCCCS1 [ONC0000628, xylazine]
% viability (m. mycetomatis hyphae): 103.4%

Cc1ccccc1-n1c(CF)nc2ccc(N)cc2c1=O [ONC0003405, afloqualone]
% viability (m. mycetomatis hyphae): 71.52%

CC(C)(O)[C@H]1[C@@H]2OC(=O)[C@@H]1[C@]1(O)C[C@H]3O[C@]34C(=O)O[C@H]2[C@]14C [ONC0002779, picrotin]
% viability (m. mycetomatis hyphae): 109.3%

COC(=O)/C=C/C(=O)N[C@@H]1CC[C@@]2(O)[C@H]3Cc4ccc(O)c5c4[C@@]2(CCN3CC2CC2)[C@H]1O5 [ONC0001459, betafunaltrexamine]
% viability (m. mycetomatis hyphae): 48.02%

COc1ccc(C(=O)c2c(C)n(CCN3CCOCC3)c3cc(I)ccc23)cc1 [ONC0003455, am630 iodopravadoline]
% viability (m. mycetomatis hyphae): 49.32%

c1ccc(CC(c2ccccc2)N2CCCCC2)cc1 (stereo not shown) [ONC0000060, 112diphenylethylpiperidine]
% viability (m. mycetomatis hyphae): 45.07%

CC(=O)NCCCOc1ccc(C(=O)N2CCC(N3C(=O)CCc4ccccc43)CC2)cc1 [ONC0002419, fuscoside]
% viability (m. mycetomatis hyphae): 92.96%

Cc1ccc2c(c1)[C@]13CCCC[C@@H]1[C@H](C2)N(C)CC3 [ONC0001964, dimemorfan]
% viability (m. mycetomatis hyphae): 96.79%
